Data reported in PubChem BioAssay (NCATS).
Inconclusive results are not listed. The source made the active and inactive calls. Unless noted, the call rests on the fitted dose curve; in most records, active means well fitted curve in the direction sought with a large enough effect; inconclusive means small, poorly fitted or top-dose-only effect, or another doubt; inactive means no such curve, though single readings can be large; an effect the other way counts as inactive or inconclusive.

Columns and labels:
[1] = target: Thioredoxin reductase 1, cytoplasmic (Rattus norvegicus) (UniProt O89049); experiment: qHTS Assay for Substrates of Mammalian Selenoprotein Thioredoxin Reductase 1 (TrxR1) (AID 488772);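 further: NADPH fluorescence in the first read after selenite addition and not the 8 min delta; series mostly up to about 57 µM; 0% is about no effect; a drop in NADPH fluorescence below the no-compound background marks a TrxR1 substrate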
Thioredoxin reductase 1, cytoplasmic (Rattus norvegicus), sequence (O89049 whole entry, looked up): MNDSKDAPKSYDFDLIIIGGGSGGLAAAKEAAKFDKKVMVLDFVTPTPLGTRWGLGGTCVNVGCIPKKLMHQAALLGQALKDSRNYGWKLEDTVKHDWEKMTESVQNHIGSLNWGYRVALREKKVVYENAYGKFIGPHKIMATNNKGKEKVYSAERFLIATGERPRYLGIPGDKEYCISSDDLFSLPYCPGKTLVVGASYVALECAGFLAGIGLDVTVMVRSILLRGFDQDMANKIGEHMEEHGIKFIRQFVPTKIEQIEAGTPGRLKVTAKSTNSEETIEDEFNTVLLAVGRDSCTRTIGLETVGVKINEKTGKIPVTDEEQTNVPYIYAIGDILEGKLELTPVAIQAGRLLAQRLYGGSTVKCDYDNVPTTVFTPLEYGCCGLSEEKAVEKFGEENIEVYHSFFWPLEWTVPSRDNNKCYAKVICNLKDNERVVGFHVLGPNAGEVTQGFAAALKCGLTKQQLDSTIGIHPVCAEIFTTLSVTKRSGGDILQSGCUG
Summary of the method: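 Quantitative HTS in Tris-HCl buffer at pH 7.5 with EDTA and Tween-20, using rat TrxR1, 400 uM NADPH and 400 uM selenite (final). A fall in initial NADPH fluorescence relative to background marked substrate behaviour.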

[2] = target: Thioredoxin reductase 1, cytoplasmic (Rattus norvegicus) (UniProt O89049); experiment: qHTS Assay for Inhibitors of Mammalian Selenoprotein Thioredoxin Reductase 1 (TrxR1) (AID 488773); conditions: Potency: inhibition; further: nearly all actives have a fitted effect of over 40% in size; further: potency means the concentration at half of the fitted maximal effect
Summary of the method: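 Steps: enzyme (90 nM) plus NADPH (400 uM final), 5 min at ~22 deg C; compound added, 15 min; selenite (400 uM final) added; fluorescence followed for 8 min. Concentration-response curves derived from the normalized delta values.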

[3] = target: Flap endonuclease 1 (Homo sapiens) (UniProt P39748); experiment: qHTS Validation Assay for the Inhibitors of Human Flap endonuclease 1 (FEN1) (AID 488816); further: on the % scale 0 is the no-effect control and ±100 the full control effect
Summary of the method: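 FEN1, dispensed as a 10 nM reagent, was preincubated with pin-transferred compounds for 15 min at room temperature before substrate was added (50 nM final). Plates were read at 0 and 15 min, and a four-parameter Hill equation was fitted to the concentration-response data.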

[4] = target: M-phase phosphoprotein 8 (Homo sapiens) (UniProt Q99549); experiment: qHTS Validation Assay for Inhibitors for MPP8 Chromodomain Interactions with Methylated Histone Tails (AID 488949);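 further: AlphaScreen signal from MPP8 chromodomain bound to biotinylated H3K9me3 peptide; top concentration of the series differs between compounds; on the % scale 0 is the no-effect control and ±100 the full control effect; nearly all actives have a fitted effect of over 55% in size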
Summary of the method: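 AlphaScreen read-out: streptavidin donor and nickel chelate acceptor beads (final 10 ug/mL), 30 min in the dark at RT. Complex of 50 nM MPP8 and 50 nM b-H3(1-18)K9me3 peptide had been exposed to compounds for 30 min beforehand.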

[5] = target: Chromobox protein homolog 1 (Homo sapiens) (UniProt P83916); experiment: qHTS Validation Assay for Inhibitors of HP1-beta Chromodomain Interactions with Methylated Histone Tails (AID 488953); further: nearly all actives have a fitted effect of over 50% in size; further: potency means the concentration at half of the fitted maximal effect
Chromobox protein homolog 1 (Homo sapiens), sequence (P83916 whole entry, looked up): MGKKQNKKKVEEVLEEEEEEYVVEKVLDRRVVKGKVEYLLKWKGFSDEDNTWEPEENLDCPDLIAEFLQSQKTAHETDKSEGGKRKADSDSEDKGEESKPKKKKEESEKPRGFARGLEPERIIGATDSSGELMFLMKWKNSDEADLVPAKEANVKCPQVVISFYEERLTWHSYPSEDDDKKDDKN
Summary of the method: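 50 nM HP1-beta + 50 nM biotin-H3(1-18)K9me3, PBS pH 7.4, 0.01% Tween-20, 30 min RT; compound added, 30 min RT; AlphaScreen beads 10 ug/mL final, 30 min dark; luminescence read.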

[6] = target: Methanococcus maripaludis chaperonin (MmCpn) (UniProt Q6LX38); experiment: High-Throughput Screening for Modulators of Cytosolic Chaperonin Activity: MmCpn Primary Screen (AID 488978);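 further: 50 nM MmCpn enzyme hydrolysing 30 µM ATP at 37 °C; 0% is about no effect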
Methanococcus maripaludis chaperonin (MmCpn), sequence (Q6LX38 1-543): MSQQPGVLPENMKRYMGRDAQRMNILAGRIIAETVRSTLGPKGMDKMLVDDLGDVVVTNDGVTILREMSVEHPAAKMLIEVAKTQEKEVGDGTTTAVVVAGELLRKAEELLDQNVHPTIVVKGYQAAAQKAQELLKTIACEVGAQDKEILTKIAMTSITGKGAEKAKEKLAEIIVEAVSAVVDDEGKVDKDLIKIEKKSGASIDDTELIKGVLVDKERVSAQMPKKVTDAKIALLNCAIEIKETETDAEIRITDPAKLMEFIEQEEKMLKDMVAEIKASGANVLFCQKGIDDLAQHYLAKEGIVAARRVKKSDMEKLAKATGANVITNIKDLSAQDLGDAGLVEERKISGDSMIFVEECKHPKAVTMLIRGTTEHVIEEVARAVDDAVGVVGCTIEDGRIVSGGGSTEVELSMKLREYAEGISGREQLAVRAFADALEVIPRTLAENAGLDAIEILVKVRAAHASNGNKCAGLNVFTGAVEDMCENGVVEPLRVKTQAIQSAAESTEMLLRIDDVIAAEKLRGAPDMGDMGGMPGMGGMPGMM
Summary of the method: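 ADP formation read by HTRF Transcreener, 665/590 nm emission after 320 nm excitation. Enzyme: archaeal chaperonin at 50 nM final; substrate ATP 30 uM final; 10 min, 37C, after 5 min compound preincubation at RT.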

[7] = target: D(1A) dopamine receptor (Homo sapiens) (UniProt P21728); experiment: HTS Assay for Allosteric Agonists of the Human D1 Dopamine Receptor: Primary Screen for Agonists (AID 488981); further: potency means the concentration at half of the fitted maximal effect; on activation: 0% is about no effect
Summary of the method: (§1)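 Tetracycline-induced HEK293 T-REx cells force-coupled to calcium signalling were incubated overnight at 30 C and dye-loaded at room temperature. Calcium flux over 180 s after compound addition flagged agonists; a further 180 s read after EC20 dopamine flagged potentiators.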

[8] = target: D(1A) dopamine receptor (Homo sapiens) (UniProt P21728); experiment: HTS Assay for Allosteric Agonists of the Human D1 Dopamine Receptor: Primary Screen for Potentiators (AID 488982); further: 0% is about no effect
Summary of the method: as §1

[9] = target: D(1A) dopamine receptor (Homo sapiens) (UniProt P21728); experiment: HTS Assay for Allosteric Agonists of the Human D1 Dopamine Receptor: Primary Screen for Antagonists (AID 488983);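 further: calcium flux response to an EC80 dopamine challenge measured with no-wash dye; nearly all actives have a fitted effect of over 65% in size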; further: potency means the concentration at half of the fitted maximal effect
Summary of the method: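 Cells are induced with tetracycline and incubated overnight at 30 C, then loaded with calcium dye for 30 to 90 minutes at room temperature. Compound addition is followed by a 180 s read, then an EC80 dopamine addition and another 180 s read.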

[10] = Validation screen for small molecules that induce genotoxicity in human embryonic kidney (HEK293T) cells expressing luciferase-tagged ELG1 (AID 493106); further: 0% is about no effect
Summary of the method: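 Luminescence from an ELG1-luciferase fusion serves as the read-out, rising when genetic stress elevates ELG1 protein. HEK293T reporter cells (2,000 per well) received 23 nL compound, incubated 16 hr at 37 °C, then ONE-Glo for 30 min at room temperature.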

[11] = target: ATPase family AAA domain-containing protein 5 (Homo sapiens) (UniProt Q96QE3); experiment: Validation screen for small molecules that inhibit ELG1-dependent DNA repair in human embryonic kidney (HEK293T) cells expressing luciferase-tagged ELG1 (AID 493107); further: nearly all actives have a fitted effect of over 70% in size; further: potency means the concentration at half of the fitted maximal effect
ATPase family AAA domain-containing protein 5 (Homo sapiens), sequence (Q96QE3 whole entry, looked up, the tested form may be a part): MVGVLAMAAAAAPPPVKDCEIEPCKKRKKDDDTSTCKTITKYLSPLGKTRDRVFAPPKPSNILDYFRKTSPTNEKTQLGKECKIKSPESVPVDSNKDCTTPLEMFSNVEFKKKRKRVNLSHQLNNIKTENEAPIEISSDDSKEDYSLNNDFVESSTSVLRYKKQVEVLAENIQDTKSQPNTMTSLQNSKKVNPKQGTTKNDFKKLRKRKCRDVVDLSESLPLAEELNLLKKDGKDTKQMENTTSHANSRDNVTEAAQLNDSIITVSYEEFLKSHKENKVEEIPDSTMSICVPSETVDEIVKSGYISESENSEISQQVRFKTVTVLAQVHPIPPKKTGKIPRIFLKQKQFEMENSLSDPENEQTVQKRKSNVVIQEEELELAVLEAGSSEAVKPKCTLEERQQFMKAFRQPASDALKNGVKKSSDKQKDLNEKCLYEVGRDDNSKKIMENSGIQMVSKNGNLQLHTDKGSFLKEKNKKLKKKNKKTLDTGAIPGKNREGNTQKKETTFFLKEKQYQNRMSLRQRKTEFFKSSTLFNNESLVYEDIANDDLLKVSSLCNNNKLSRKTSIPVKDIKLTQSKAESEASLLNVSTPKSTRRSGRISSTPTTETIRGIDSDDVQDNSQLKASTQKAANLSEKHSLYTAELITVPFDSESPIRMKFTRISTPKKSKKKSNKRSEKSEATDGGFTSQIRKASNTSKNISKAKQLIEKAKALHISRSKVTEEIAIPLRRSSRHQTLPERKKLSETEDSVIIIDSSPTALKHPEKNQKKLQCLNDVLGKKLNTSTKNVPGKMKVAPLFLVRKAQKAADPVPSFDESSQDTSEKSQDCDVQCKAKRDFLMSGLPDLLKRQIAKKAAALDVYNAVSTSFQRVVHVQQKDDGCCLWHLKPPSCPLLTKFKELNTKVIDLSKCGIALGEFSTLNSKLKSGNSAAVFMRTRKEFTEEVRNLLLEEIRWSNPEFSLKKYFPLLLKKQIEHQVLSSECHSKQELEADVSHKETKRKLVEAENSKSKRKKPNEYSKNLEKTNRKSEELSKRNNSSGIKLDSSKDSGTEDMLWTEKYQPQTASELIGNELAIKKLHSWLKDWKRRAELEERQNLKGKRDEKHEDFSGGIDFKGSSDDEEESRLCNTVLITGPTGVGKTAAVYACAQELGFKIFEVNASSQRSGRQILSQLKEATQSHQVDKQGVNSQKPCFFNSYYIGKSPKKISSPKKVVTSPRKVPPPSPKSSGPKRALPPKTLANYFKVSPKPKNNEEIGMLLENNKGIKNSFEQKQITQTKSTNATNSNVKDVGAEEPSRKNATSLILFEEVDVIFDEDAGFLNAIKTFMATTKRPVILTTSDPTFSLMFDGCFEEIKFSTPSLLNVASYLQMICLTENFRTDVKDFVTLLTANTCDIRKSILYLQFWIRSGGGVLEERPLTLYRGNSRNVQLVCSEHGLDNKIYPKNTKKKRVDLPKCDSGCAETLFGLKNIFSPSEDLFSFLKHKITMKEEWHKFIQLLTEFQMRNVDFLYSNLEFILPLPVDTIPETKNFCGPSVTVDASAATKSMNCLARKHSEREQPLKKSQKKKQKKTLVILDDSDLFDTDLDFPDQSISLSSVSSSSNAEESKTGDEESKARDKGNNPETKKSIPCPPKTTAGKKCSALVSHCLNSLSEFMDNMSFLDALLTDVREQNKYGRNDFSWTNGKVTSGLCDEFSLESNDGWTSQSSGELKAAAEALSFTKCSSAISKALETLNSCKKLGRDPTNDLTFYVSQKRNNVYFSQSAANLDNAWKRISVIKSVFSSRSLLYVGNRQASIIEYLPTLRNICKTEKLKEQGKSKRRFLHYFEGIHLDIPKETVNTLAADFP
Summary of the method: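 Luminescence from ONE-Glo, developed 30 min at room temperature, served as read-out of ELG1-luciferase levels. Beforehand, reporter HEK293T cells received 5-fluorouridine plus test compound for 16 hr at 37 °C.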

[12] = qHTS for Inhibitors of Cell Surface uPA Generation: Validation Assay (AID 493164); further: 0% is about no effect
Summary of the method: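 RAW 264.7 cells (4000/well) were plated overnight, then exposed for 18 h at 37 C, 5% CO2 to compounds in a 7-point 1:5 titration (2.45 nM–38.3 uM final). Intracellular ATP was read by ATP-Lite luminescence.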

[13] = target: Transient receptor potential cation channel subfamily V member 1 (Homo sapiens) (UniProt Q8NER1); experiment: HTS Assay for Compounds that Act as Enhancers of the Vanilloid Receptor 1 (AID 488979); further: 0% is about no effect
Transient receptor potential cation channel subfamily V member 1 (Homo sapiens), sequence (Q8NER1 whole entry, looked up): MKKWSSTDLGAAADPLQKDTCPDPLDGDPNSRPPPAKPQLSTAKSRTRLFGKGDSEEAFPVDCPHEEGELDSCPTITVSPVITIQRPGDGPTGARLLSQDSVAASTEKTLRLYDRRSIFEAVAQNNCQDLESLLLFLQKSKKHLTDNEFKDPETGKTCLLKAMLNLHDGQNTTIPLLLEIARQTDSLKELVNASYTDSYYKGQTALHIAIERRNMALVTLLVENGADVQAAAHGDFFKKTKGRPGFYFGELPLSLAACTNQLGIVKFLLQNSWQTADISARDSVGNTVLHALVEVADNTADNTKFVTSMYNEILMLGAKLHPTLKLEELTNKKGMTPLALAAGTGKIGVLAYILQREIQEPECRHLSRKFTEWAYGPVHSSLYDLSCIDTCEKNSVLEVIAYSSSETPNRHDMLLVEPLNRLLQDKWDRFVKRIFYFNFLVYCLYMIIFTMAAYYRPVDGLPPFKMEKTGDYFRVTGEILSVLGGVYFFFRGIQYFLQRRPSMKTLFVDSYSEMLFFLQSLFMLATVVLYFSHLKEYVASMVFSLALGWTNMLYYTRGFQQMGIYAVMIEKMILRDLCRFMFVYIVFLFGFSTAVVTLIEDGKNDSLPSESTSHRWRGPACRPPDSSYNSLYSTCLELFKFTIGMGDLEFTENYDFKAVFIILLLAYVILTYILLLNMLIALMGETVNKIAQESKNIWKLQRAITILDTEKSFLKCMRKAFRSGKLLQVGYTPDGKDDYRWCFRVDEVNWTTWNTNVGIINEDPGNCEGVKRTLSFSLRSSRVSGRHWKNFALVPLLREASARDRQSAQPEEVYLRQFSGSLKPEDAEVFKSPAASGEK
Summary of the method: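 TRPV1-expressing cells loaded with Fluo-8 calcium dye; compounds added and calcium influx read kinetically for 3 min (agonist phase), then capsaicin at EC20 added and read 2 min more for enhancement. Fluorescence ex 480/em 520 nm.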

[14] = target: Thyrotropin-releasing hormone receptor (Homo sapiens) (UniProt P34981); experiment: qHTS for Small Molecule Agonists and Allosteric Enhancers of Human TRH Receptor: Validation Screen for Agonists (AID 493127;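 active means calcium activation more than 3 SD above the typical response in the agonist read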;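 further: intracellular calcium rise by fluo-8 fluorescence before TRH EC20 addition; 0% is about no effect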); conditions: TRH receptor agonist cell assay; at 2 µM; stronger effect = higher value
Summary of the method: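 Cells 2000/well, 10% FCS, 18 h 33.5C/5% CO2 → fluo-8 Ca dye, RT 30 min–1.5 h → FDSS baseline 10 × 1 s → compound added → 230 cycles (1 s/cycle) agonist mode. TRH controls.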

[15] = Nrf2 qHTS screen for inhibitors: Validation (AID 493153; active means well fitted inhibition curve with a large enough effect in the main read-out, with a control signal flat, not every such curve was filed as active); conditions: Potency: luciferase luminescence; viability change: measured here: cytotoxicity max response
Summary of the method: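 Luminescence from an ARE-firefly luciferase reporter in A549 cells gives Nrf2 inhibition; an earlier CellTiter-Fluor fluorescent read flags cytotoxicity. Cells in 5% FBS OPTI-MEM received compound dilution series for 18-24 h at 37°C.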

[16] = target: Galactokinase (Homo sapiens) (UniProt P51570); experiment: qHTS Validation Assay for Inhibitors of Human Galactokinase (GALK) (AID 493189); further: 0% is about no effect
Galactokinase (Homo sapiens), sequence (P51570 whole entry, looked up): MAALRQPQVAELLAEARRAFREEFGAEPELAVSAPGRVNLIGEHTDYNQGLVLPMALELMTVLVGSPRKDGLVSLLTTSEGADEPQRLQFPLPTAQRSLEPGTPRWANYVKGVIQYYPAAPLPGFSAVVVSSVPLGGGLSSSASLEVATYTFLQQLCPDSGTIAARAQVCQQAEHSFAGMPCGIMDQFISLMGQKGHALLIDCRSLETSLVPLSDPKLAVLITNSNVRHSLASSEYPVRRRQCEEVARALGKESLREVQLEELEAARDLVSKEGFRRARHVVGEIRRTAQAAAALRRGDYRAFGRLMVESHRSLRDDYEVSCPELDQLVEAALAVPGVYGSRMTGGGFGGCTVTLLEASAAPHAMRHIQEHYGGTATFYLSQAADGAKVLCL
Summary of the method: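 Luminescence from leftover ATP (Kinase-Glo Plus, 10 min) served as read-out after a 1 h room-temperature reaction of 5 nM GALK, 100 uM galactose and 35 uM ATP at pH8.0.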

[17] = Validation screen for small molecules that induce DNA re-replication in SW480 colon adenocarcinoma cells (AID 504364); further: 0% is about no effect
Summary of the method: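 250 cells/well; compound pinned in; 48 hr, 37 C, 5% CO2; Hoechst added, 40 min; nuclear fluorescence imaged, 405 ex / 500-530 em; re-replication scored as increase in high-intensity nuclei.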

[18] = target: Thyrotropin receptor (Homo sapiens) (UniProt P16473); experiment: qHTS Assay for Antagonists of the Thyroid Stimulating Hormone Receptor (AID 488980); further: series mostly up to about 58 µM; 0% is about no effect
Thyrotropin receptor (Homo sapiens), sequence (P16473 whole entry, looked up): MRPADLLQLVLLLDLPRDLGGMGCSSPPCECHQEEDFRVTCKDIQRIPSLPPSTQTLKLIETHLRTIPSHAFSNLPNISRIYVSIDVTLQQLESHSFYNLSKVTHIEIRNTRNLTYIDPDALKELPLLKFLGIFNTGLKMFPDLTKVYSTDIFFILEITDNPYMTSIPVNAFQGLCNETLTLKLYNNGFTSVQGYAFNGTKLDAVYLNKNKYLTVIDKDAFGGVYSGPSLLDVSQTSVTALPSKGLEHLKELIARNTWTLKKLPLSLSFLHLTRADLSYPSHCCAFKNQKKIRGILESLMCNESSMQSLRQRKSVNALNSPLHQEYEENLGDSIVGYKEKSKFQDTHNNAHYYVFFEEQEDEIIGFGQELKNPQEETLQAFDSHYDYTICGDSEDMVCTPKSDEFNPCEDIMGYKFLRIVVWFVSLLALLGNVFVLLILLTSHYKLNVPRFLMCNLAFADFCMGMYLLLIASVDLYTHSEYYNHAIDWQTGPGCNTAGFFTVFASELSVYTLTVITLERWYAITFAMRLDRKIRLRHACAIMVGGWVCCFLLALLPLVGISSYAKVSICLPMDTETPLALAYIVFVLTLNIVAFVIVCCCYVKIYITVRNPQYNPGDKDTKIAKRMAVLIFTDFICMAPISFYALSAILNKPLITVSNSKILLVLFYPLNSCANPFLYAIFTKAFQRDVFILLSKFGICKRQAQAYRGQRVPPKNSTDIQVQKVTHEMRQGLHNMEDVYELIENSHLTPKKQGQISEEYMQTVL
Summary of the method: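 TSHR-HEK293 cells; 70 uM RO 20-1724 PDE inhibitor; compound + EC80 TSH (4 nM final); anti-cAMP cryptate antibody/cAMP-d2 in lysis buffer, 30 min RT; HTRF 665/620 nm read.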

Nc1ncnc2c1c(I)cn2[C@@H]1C[C@H](N)[C@@H](O)[C@H]1O
active: Potency [11] 5.17 µM
inactive: Potency [1] | Potency [2] | Potency [3] | Potency [4] | Potency [5] | outcome [6] | Potency [7] | Potency [8] | Potency [9] | Potency [10] | outcome [12]

O=C(O)[C@@H]1C[C@@H](C(=O)O)N1
2.33%: viability change [15]
inactive: Potency [1] | Potency [2] | Potency [3] | Potency [4] | Potency [5] | outcome [6] | outcome [13] | Potency [7] | Potency [8] | Potency [9] | Potency [10] | activation [14] 1.06% | Potency [15] | outcome [12] | Potency [16] | Potency [17]

CSc1ccccc1N1CCN(CCCCCC(=O)NC2CCCc3ccccc32)CC1 (centres undefined)
active: Potency [9] 2 µM
inactive: Potency [1] | Potency [2] | Potency [3] | Potency [4] | outcome [6] | Potency [7] | Potency [8] | Potency [10]

CCCC1(C)C(C#N)(C#N)C1(C#N)C#N
inactive: Potency [1] | Potency [3] | Potency [4] | Potency [5] | outcome [6] | Potency [7] | Potency [8] | Potency [9] | outcome [12]
active: Potency [2] 10.6 µM | Potency [11] 16.4 µM

CCc1c(C(=O)NCCc2ccc(N3CCCCC3)cc2)[nH]c2ccc(Cl)cc12
inactive: Potency [1] | Potency [2] | Potency [3] | Potency [4] | outcome [6] | Potency [7] | Potency [8] | Potency [9] | Potency [10] | Potency [11] | Potency [15] | outcome [12]
active: Potency [5] 20 µM
-7.76%: viability change [15]

NCCCCC(=O)O
11.5%: viability change [15]
inactive: Potency [1] | Potency [2] | Potency [3] | Potency [4] | Potency [5] | outcome [6] | outcome [13] | outcome [18] | Potency [7] | Potency [8] | Potency [9] | Potency [10] | Potency [11] | activation [14] -0.25% | Potency [15] | outcome [12] | Potency [16] | Potency [17]

Cc1cc(NC(=O)Nc2ccc3c(ccn3C)c2)sn1
inactive: Potency [1] | Potency [2] | Potency [3] | Potency [4] | outcome [6] | outcome [13] | outcome [18] | Potency [7] | Potency [8] | activation [14] 0.625% | Potency [15] | outcome [12] | Potency [16] | Potency [17]
3.91%: viability change [15]

Nc1nc(Nc2ccccc2)nc2c1ncn2[C@@H]1O[C@H](CO)[C@@H](O)[C@H]1O
inactive: Potency [1] | Potency [2] | Potency [3] | Potency [4] | Potency [5] | outcome [6] | Potency [7] | Potency [8] | Potency [15] | outcome [12]
-0.505%: viability change [15]
active: Potency [11] 5.8 µM

Cc1ccc(S(=O)(=O)/C=C/C#N)cc1
active: Potency [2] 0.238 µM | Potency [5] 39.8 µM | Potency [9] 12.6 µM | Potency [11] 20.6 µM
inactive: Potency [1] | Potency [3] | Potency [4] | Potency [7] | outcome [12]

CN1CC(=O)N/C1=N/C(=O)Nc1cccc(Cl)c1
-1.94%: viability change [15]
inactive: Potency [1] | Potency [2] | Potency [3] | Potency [5] | outcome [6] | Potency [7] | Potency [9] | Potency [10] | Potency [15] | outcome [12]

C[N+]1(C)CCC(OC(=O)C(c2ccccc2)c2ccccc2)CC1
1.14%: viability change [15]
inactive: Potency [1] | Potency [2] | Potency [5] | outcome [6] | Potency [7] | Potency [10] | Potency [15] | outcome [12]

C#C[C@]1(O)CC[C@H]2[C@@H]3CCC4=Cc5oncc5CC4(C)[C@H]3CCC21C (some centres undefined)
inactive: Potency [1] | Potency [2] | Potency [3] | Potency [4] | outcome [6] | Potency [10] | outcome [12]

Nc1nc(Cl)nc2c1ncn2[C@@H]1O[C@H](COP(=O)(O)OP(=O)(O)OP(=O)(O)O)[C@@H](O)[C@H]1O
inactive: Potency [1] | Potency [2] | Potency [3] | Potency [5] | outcome [6] | Potency [8] | Potency [11] | Potency [15] | outcome [12]
active: Potency [7] 0.891 µM
3.12%: viability change [15]

COc1cc2c(CCNC(C)=O)c[nH]c2cc1Cl
inactive: Potency [1] | Potency [2] | Potency [4] | Potency [5] | outcome [6] | outcome [13] | outcome [18] | Potency [7] | Potency [8] | Potency [9] | Potency [10] | Potency [11] | activation [14] 0.375% | Potency [15] | outcome [12] | Potency [16] | Potency [17]
2.33%: viability change [15]

CN1CCc2cc(NC(=O)Nc3cccnc3)ccc21
-3.61%: viability change [15]
inactive: Potency [1] | Potency [2] | Potency [3] | Potency [4] | outcome [13] | outcome [18] | Potency [7] | Potency [8] | Potency [9] | activation [14] -2.62% | Potency [15] | outcome [12] | Potency [16] | Potency [17]

CN(C)CCC(c1ccc(Cl)cc1)c1ccccn1 (centres undefined)
inactive: Potency [1] | Potency [2] | Potency [3] | outcome [6] | outcome [13] | outcome [18] | Potency [7] | Potency [8] | Potency [9] | Potency [10] | Potency [11] | activation [14] 1.12% | Potency [15] | outcome [12] | Potency [16] | Potency [17]
7.36%: viability change [15]

NC(=S)c1ccc[n+]([C@@H]2O[C@@H](COP(=O)([O-])OP(=O)(O)OC[C@H]3O[C@@H](n4cnc5c(N)ncnc54)[C@H](OP(=O)(O)O)[C@@H]3O)C(O)C2O)c1 (some centres undefined)
inactive: Potency [1] | Potency [2] | Potency [3] | outcome [6] | Potency [7] | Potency [10] | Potency [11] | Potency [15] | outcome [12]
-6.67%: viability change [15]
active: Potency [5] 89.1 µM

C=CC(C)=C[C@@]1(C)SC(=O)C(C)=C1O
1.42%: viability change [15]
inactive: Potency [1] | Potency [2] | Potency [3] | Potency [4] | outcome [6] | Potency [7] | Potency [8] | Potency [10] | Potency [11] | Potency [15] | outcome [12]
